# Measured values reported in PubChem BioAssay AID1159580 (chemical genetic matrix, 2015).
# Hit rate of the full screen: of about 5,500 compounds, about 2,000 (36%) were called active. Inconclusive results (about 18%) are left out. Some of the results follow. Unmarked numbers belong to inactive results. No stated cut-off is given here; in the data, active means normalized growth mostly below about 0.91 (no sharp cut-off); inconclusive means no clear call, values can overlap the other calls; inactive means mostly above about 0.92.
# Assay: chemical genetic growth profiling, strain panel (AID 1159580);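 further: tested at 20 µM; growth read once vehicle control cultures reached saturation at 30 °C; 1 = growth at the plate median or of vehicle wells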
# Details: growth OD
smiles,measurement,setting,value
COc1ccc2oc3ccccc3c(=O)c2c1,normalized growth,"S. cerevisiae deletion strains, locus YJL187C, strain SWE1, stronger effect = lower value",0.834 (active)
same,normalized growth,"S. cerevisiae deletion strains, locus YJR043C, strain POL32, stronger effect = lower value",0.932
same,normalized growth,"S. cerevisiae deletion strains, locus YJR075W, strain HOC1, stronger effect = lower value",0.885
same,normalized growth,"S. cerevisiae deletion strains, locus YKL009W, strain mrt4, stronger effect = lower value",0.886
same,normalized growth,"S. cerevisiae deletion strains, locus YKL068W, stronger effect = lower value",0.949
same,normalized growth,"S. cerevisiae deletion strains, locus YKL085W, strain MDH1 (second series), stronger effect = lower value",0.914 (active)
same,normalized growth,"S. cerevisiae deletion strains, locus YKL085W, strain MDH1, stronger effect = lower value",0.914 (active)
same,normalized growth,"S. cerevisiae deletion strains, locus YKL160W, strain elf1, stronger effect = lower value",0.823 (active)
same,normalized growth,"S. cerevisiae deletion strains, locus YKL190W, strain CNB1, stronger effect = lower value",0.922
same,normalized growth,"S. cerevisiae deletion strains, locus YKR001C, strain vps1, stronger effect = lower value",0.526 (active)
same,normalized growth,"S. cerevisiae deletion strains, locus YKR026C, strain gcn3, stronger effect = lower value",0.927
same,normalized growth,"S. cerevisiae deletion strains, locus YKR091W, strain srl3, stronger effect = lower value",0.945
same,normalized growth,"S. cerevisiae deletion strains, locus YLL001W, strain dnm1, stronger effect = lower value",0.875 (active)
same,normalized growth,"S. cerevisiae deletion strains, locus YLL026W, stronger effect = lower value",0.879 (active)
same,normalized growth,"S. cerevisiae deletion strains, locus YLL041C, strain sdh2, stronger effect = lower value",0.937
same,normalized growth,"S. cerevisiae deletion strains, locus YLR027C, strain aat2, stronger effect = lower value",0.855 (active)
same,normalized growth,"S. cerevisiae deletion strains, locus YLR039C, strain RIC1, stronger effect = lower value",0.486 (active)
same,normalized growth,"S. cerevisiae deletion strains, locus YLR058C, strain SHM2, stronger effect = lower value",0.861 (active)
same,normalized growth,"S. cerevisiae deletion strains, locus YLR102C, strain apc9, stronger effect = lower value",0.907 (active)
same,normalized growth,"S. cerevisiae deletion strains, locus YLR221C, strain rsa3, stronger effect = lower value",0.821 (active)
same,normalized growth,"S. cerevisiae deletion strains, locus YLR258W, strain gsy2, stronger effect = lower value",0.871 (active)
same,normalized growth,"S. cerevisiae deletion strains, locus YLR262C, strain YPT6 (second series), stronger effect = lower value",0.597 (active)
same,normalized growth,"S. cerevisiae deletion strains, locus YLR262C, strain YPT6, stronger effect = lower value",0.577 (active)
same,normalized growth,"S. cerevisiae deletion strains, locus YLR268W, strain sec22, stronger effect = lower value",0.84 (active)
same,normalized growth,"S. cerevisiae deletion strains, locus YLR320W, strain mms22, stronger effect = lower value",0.464 (active)
same,normalized growth,"S. cerevisiae deletion strains, locus YLR330W, strain CHS5, stronger effect = lower value",0.854 (active)
same,normalized growth,"S. cerevisiae deletion strains, locus YLR342W, strain FKS1 (second series), stronger effect = lower value",0.945
same,normalized growth,"S. cerevisiae deletion strains, locus YLR342W, strain FKS1, stronger effect = lower value",0.952
same,normalized growth,"S. cerevisiae deletion strains, locus YLR357W, strain rsc2, stronger effect = lower value",1.09
same,normalized growth,"S. cerevisiae deletion strains, locus YLR370C, strain arc18, stronger effect = lower value",0.946
same,normalized growth,"S. cerevisiae deletion strains, locus YLR371W, strain rom2, stronger effect = lower value",0.7 (active)
same,normalized growth,"S. cerevisiae deletion strains, locus YLR384C, strain iki3, stronger effect = lower value",0.912 (active)
same,normalized growth,"S. cerevisiae deletion strains, locus YLR418C, strain cdc73, stronger effect = lower value",0.659 (active)
same,normalized growth,"S. cerevisiae deletion strains, locus YML016C, strain PPZ1, stronger effect = lower value",0.881 (active)
same,normalized growth,"S. cerevisiae deletion strains, locus YML032C, strain rad52, stronger effect = lower value",0.755 (active)
same,normalized growth,"S. cerevisiae deletion strains, locus YML120C, strain ndi1, stronger effect = lower value",0.742 (active)
same,normalized growth,"S. cerevisiae deletion strains, locus YML124C, strain tub3, stronger effect = lower value",0.902 (active)
same,normalized growth,"S. cerevisiae deletion strains, locus YMR058W, strain fet3, stronger effect = lower value",0.86 (active)
same,normalized growth,"S. cerevisiae deletion strains, locus YMR078C, strain ctf18, stronger effect = lower value",0.852 (active)
same,normalized growth,"S. cerevisiae deletion strains, locus YMR125W, strain sto1, stronger effect = lower value",0.713 (active)
same,normalized growth,"S. cerevisiae deletion strains, locus YMR129W, stronger effect = lower value",0.95
same,normalized growth,"S. cerevisiae deletion strains, locus YMR205C, strain PFK2, stronger effect = lower value",0.78 (active)
same,normalized growth,"S. cerevisiae deletion strains, locus YMR223W, strain ubp8, stronger effect = lower value",0.84 (active)
same,normalized growth,"S. cerevisiae deletion strains, locus YMR231W, strain pep5, stronger effect = lower value",0.915 (active)
same,normalized growth,"S. cerevisiae deletion strains, locus YMR307W, strain GAS1, stronger effect = lower value",0.845
same,normalized growth,"S. cerevisiae deletion strains, locus YNL067W, strain RPL9B, stronger effect = lower value",0.874
same,normalized growth,"S. cerevisiae deletion strains, locus YNL071W, strain lat1, stronger effect = lower value",0.421 (active)
same,normalized growth,"S. cerevisiae deletion strains, locus YNL128W, strain TEP1, stronger effect = lower value",0.815 (active)
same,normalized growth,"S. cerevisiae deletion strains, locus YNL209W, strain ssb2, stronger effect = lower value",0.934
same,normalized growth,"S. cerevisiae deletion strains, locus YNL233W, strain BNI4, stronger effect = lower value",0.81 (active)
same,normalized growth,"S. cerevisiae deletion strains, locus YNL248C, strain rpa49, stronger effect = lower value",0.397 (active)
same,normalized growth,"S. cerevisiae deletion strains, locus YNL250W, strain rad50, stronger effect = lower value",0.866 (active)
same,normalized growth,"S. cerevisiae deletion strains, locus YNL271C, strain bni1, stronger effect = lower value",0.874 (active)
same,normalized growth,"S. cerevisiae deletion strains, locus YNL298W, strain CLA4, stronger effect = lower value",0.869 (active)
same,normalized growth,"S. cerevisiae deletion strains, locus YNL307C, strain MCK1, stronger effect = lower value",0.569 (active)
same,normalized growth,"S. cerevisiae deletion strains, locus YNL322C, strain KRE1 (second series), stronger effect = lower value",0.992
same,normalized growth,"S. cerevisiae deletion strains, locus YNR049C, strain mso1, stronger effect = lower value",0.947
same,normalized growth,"S. cerevisiae deletion strains, locus YNR052C, strain pop2, stronger effect = lower value",0.874 (active)
same,normalized growth,"S. cerevisiae deletion strains, locus YOL012C, strain htz1",0.651
same,normalized growth,"S. cerevisiae deletion strains, locus YOL147C, strain pex11, stronger effect = lower value",0.906 (active)
same,normalized growth,"S. cerevisiae deletion strains, locus YOR001W, strain rrp6, stronger effect = lower value",0.825 (active)
same,normalized growth,"S. cerevisiae deletion strains, locus YOR061W, strain CKA2, stronger effect = lower value",0.886 (active)
same,normalized growth,"S. cerevisiae deletion strains, locus YOR069W, strain VPS5, stronger effect = lower value",0.918 (active)
same,normalized growth,"S. cerevisiae deletion strains, locus YOR070C, strain gyp1, stronger effect = lower value",0.859 (active)
same,normalized growth,"S. cerevisiae deletion strains, locus YOR080W, strain dia2, stronger effect = lower value",0.959
same,normalized growth,"S. cerevisiae deletion strains, locus YOR083W, strain WHI5, stronger effect = lower value",0.789 (active)
same,normalized growth,"S. cerevisiae deletion strains, locus YOR106W, strain vam3, stronger effect = lower value",0.817 (active)
same,normalized growth,"S. cerevisiae deletion strains, locus YOR136W, strain idh2, stronger effect = lower value",0.922
same,normalized growth,"S. cerevisiae deletion strains, locus YOR144C, strain elg1, stronger effect = lower value",0.904 (active)
same,normalized growth,"S. cerevisiae deletion strains, locus YOR184W, strain ser1, stronger effect = lower value",0.771 (active)
same,normalized growth,"S. cerevisiae deletion strains, locus YOR265W, strain rbl2, stronger effect = lower value",0.932
same,normalized growth,"S. cerevisiae deletion strains, locus YOR270C, strain vph1, stronger effect = lower value",0.528 (active)
same,normalized growth,"S. cerevisiae deletion strains, locus YOR290C, strain snf2, stronger effect = lower value",0.686 (active)
same,normalized growth,"S. cerevisiae deletion strains, locus YOR316C, strain cot1, stronger effect = lower value",0.903 (active)
same,normalized growth,"S. cerevisiae deletion strains, locus YPL051W, strain arl3, stronger effect = lower value",0.772 (active)
same,normalized growth,"S. cerevisiae deletion strains, locus YPL078C, strain atp4, stronger effect = lower value",0.773 (active)
same,normalized growth,"S. cerevisiae deletion strains, locus YPL106C, strain sse1, stronger effect = lower value",0.78 (active)
same,normalized growth,"S. cerevisiae deletion strains, locus YPL240C, strain hsp82, stronger effect = lower value",0.931
same,normalized growth,"S. cerevisiae deletion strains, locus YPL241C, strain CIN2, stronger effect = lower value",0.917 (active)
same,normalized growth,"S. cerevisiae deletion strains, locus YPR119W, strain clb2, stronger effect = lower value",0.907 (active)
same,normalized growth,"S. cerevisiae deletion strains, locus YPR141C, strain kar3, stronger effect = lower value",0.882 (active)
same,normalized growth,"S. cerevisiae deletion strains, locus YPR163C, strain tif3, stronger effect = lower value",0.756 (active)
same,normalized growth,"S. cerevisiae deletion strains, locus YPR167C, strain met16, stronger effect = lower value",0.925
same,normalized growth,"S. cerevisiae deletion strains, strain wtn01, stronger effect = lower value",0.87 (active)
same,normalized growth,"S. cerevisiae strains, strain wild type, stronger effect = lower value",0.874 (active)
